Measurements published in PubChem BioAssay AID1347417 (National Center for Advancing Translational Sciences (NCATS), 2020).
Screen size: about 120,000 compounds; about 5,300 (4.4%) were called active. About 22% were inconclusive and are not listed. The entries come from a sample that favours actives as a whole. Unmarked numbers belong to inactive results. Calls come from the whole dose curve; as a rule, active = well fitted inhibition curve with a large enough effect; inconclusive = small, poorly fitted or top-dose-only effect; inactive = no such curve, though single readings can be large or run the other way.

Assay: qHTS Primary assay for Inhibitors of Plasmodium falciparum Dd2 growth in vitro; note: nearly all actives have a fitted effect of over 65% in size;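 for activity, negative = inhibition: plate controls were DMSO vehicle for no effect and reference drug for full effect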
Settings: P. falciparum Dd2 growth, SYBR Green, 72 h; series mostly up to 28.9 µM; activity, negative = inhibition: at the top concentration
Text: Malaria, a parasitic disease spread to humans through the bite of a Plasmodium infected Anopheles mosquito, continues to be a global health burden affecting millions of people, with an estimated 228 million cases and 405,000 deaths in 2018. Concerns about safety and limitations of current antimalarial treatments strongly emphasize the need to develop new therapeutic options. The scarce number of chemotypes and validated drug targets with efficacy against the liver stage, have hindered development of new antimalarials. To address this, a chemoprophylactic drug discovery effort was conducted through a combined phenotypic high-throughput asexual blood stage and liver stage screen, providing a robust foundation to identify liver-stage active lead chemotypes. Compounds were initially screened against Plasmodium falciparum Dd2 strain parasites using a in vitro SYBRGreen-1 based 72 hr proliferation assay to identify novel chemotypes to advance to liver stage assays. NIH/NCATS Early Translation Branch Assay Submitter (PI): Anton Simeonov Ph.D.
Malaria-vivax Assay Protocol: PROTOCOL TABLE (as described by Inglese et al., 2007) SEQUENCE No. (e.g., 1, 2, 3, etc.); […] (e.g., Cells, Incubation, Reagent, etc.); VALUE; DESCRIPTION SEQUENCE, Parameter, Description 1; Reagent; 3 uL complete malaria growth medium, 1536 TC treated Black clear bottom plate 2; Controls; 23 nL positive control artesunate (300 nM final) to column 1; Neutral control DMSO to columns 2-4 3; Compound; 23 nL of compounds in dose response concentration (29 uM to 0.5 nM final) 4; Reagent; 5 uL malaria infected red blood cells (2.5% hematocrit final, 0.3% parasitemia 5; Time; 72 hours at 37C (5% O2, 5% CO2, 90% N2; 95% Rh) 6; Reagent; 2 uL lysis buffer/SYBRGreen-1, 25 sec shake immediately following dispense 7; Time; ~16 hours at 37C (5% O2, 5% CO2, 90% N2; 95% Rh) 8; Detector; EnVision (PerkinElmer) bottom read at 485/14nm excitation and 535/25 nm emission NOTES (numbers refer to sequence above): 1; Complete Malaria Growth Media: 1X RPMI-1640 w/L-glutamine, 5.5g/L Albumax II, 367 uM Hypoxanthine, 25 mM HEPES, 0.25% Sodium Bicarbonate, 35 uM Gentamicin sulfate 2; Controls were added using the Kalypsis Pintool (Wako USA) equipped with 1536 pinhead 3; Compounds were added in a 7-point, titration with a high final concentration of 29 uM by Pintool from seven inter-plate titrations of library plates and two DMSO control plates at the beginning and end (see Yasgar et al., 2008). 4; Red blood cells infected with Plasmodium falciparum Dd2 parasites were used. 6; Lysis buffer: 20 mM Tris-HCl, 10 mM EDTA, 0.16% Saponin, 1.6% Triton-X, 10X SYBR Green. REFERENCE: Inglese J, Shamu CE, Guy RK. 2007. Reporting data from high-throughput screening of small-molecule libraries. Nat Chem Biol. doi:10.1038/nchembio0807-438 Yasgar A, Shinn P, Jadhav A, Auld D, Michael S, Zheng W, Austin CP, Inglese J, Simeonov A. 2008. Compound Management for Quantitative High-Throughput Screening. J Lab Autom 13:79-89. doi:10.1016/j.jala.2007.12.004
Potency is the fitted concentration of half-maximal effect.

| SMILES | activity, negative = inhibition | Potency | outcome |
| --- | --- | --- | --- |
| COc1ccc(-c2noc([C@@H](C)NCc3ccc(F)cc3)c2C(=O)O)cc1 | 7.52% [at 44.1 µM] |  |  |
| O=C(Nc1ccc(F)cc1F)c1ccc2c(c1)n(Cc1cccc(F)c1)c(=O)c1ccnn12 | -5.91% |  |  |
| CCOC(=O)C1=CN(CC(=O)Nc2cccc(C(C)C)c2)S(=O)(=O)N=C1C | -4.4% |  |  |
| CCOc1ccc(C(=O)N2CCCC(c3noc(COC)n3)C2)cc1 (stereo not drawn) | 57% |  |  |
| O=C(CCS(=O)(=O)c1cc(Br)cc2c1N(C(=O)C1CC1)CC2)Nc1ccc(C(F)(F)F)cc1 |  | 1.12 µM (active) |  |
| CCOC(=O)C1CCN(C(=O)CSc2c3c(nc4ccc(Cl)cc24)CCCC3)CC1 |  | 14.1 µM (active) |  |
| CCC(C)NC(=O)Cc1csc2nc(C)c(-c3cc(C)n(-c4ccc(C(C)C)cc4)n3)c(=O)n12 (stereo not drawn) | -19% |  |  |
| CCOCCCNC(=O)N1C[C@@H](Oc2cccnc2)C[C@@H]1C(=O)N1CCOCC1 | 8.67% |  |  |
| COCCn1nnnc1C1CC2(CCOCC2)C(=O)N1Cc1ccc(SC)cc1 (stereo not drawn) | 25.7% |  |  |
| CCC1=Nc2cc(C(=O)NCCCOC(C)C)ccc2Sc2ccc(C)cc21 |  | 12.6 µM (active) |  |
| COc1cccc(C(=O)N2CCCN(C(=O)C3CC3)c3ccccc32)c1OC | 0.674% |  |  |
| COc1ccccc1-c1cc([C@H]2CN3CC[C@H]2C[C@@H]3CNCc2cccc(C#N)c2)n(C)n1 |  |  | inactive [at 44.1 µM] |
| O=C(Cc1ccsc1)N1CCC(c2n[nH]c(=O)n2Cc2ccc(F)cc2)CC1 | -19.7% |  |  |
| Cc1nn(-c2ccccc2)c(C)c1[C@@H]1C=C[C@@H](NC(=O)c2ccc3c(c2)OCO3)C1 | -0.301% [at 44.1 µM] |  |  |
| Cn1cnc(S(=O)(=O)N2[C@H]3CC[C@@H]2c2cnc(-c4ccc(F)cc4)nc2C3)c1 | 29.6% |  |  |
| O=C(C1CC1)N1CCc2cc(Br)cc(S(=O)(=O)N3CCN(c4ccccc4F)CC3)c21 | 24% |  |  |
| CCN(Cc1ccccc1)C(=O)CCS(=O)(=O)c1ccc2c(c1)oc(=O)n2C | 22.1% |  |  |
| Cc1cc(Nc2cccc(C(F)(F)F)c2)nc2ccc(NC(=O)c3ccc(=O)[nH]c3)cc12 |  | 3.98 µM (active) |  |
| CCOC(=O)c1ccc(NC(=O)CCS(=O)(=O)c2ccc3c(c2)oc(=O)n3C)cc1 | 25.6% |  |  |
| Cc1ccc(C(=O)N2CC[C@H](CO)[C@H](NC(=O)C3CC3)C2)cn1 | 22.4% |  |  |
| COc1cc(C(=O)N2CCC(Cc3nc(-c4ccccc4)no3)CC2)cc(OC)c1OC | -20.4% |  |  |
| COCCN1C(=O)[C@H]2CN(Cc3ccsc3)C[C@H]2C1=O | 16.4% |  |  |
| COc1nccnc1NC1CCN(C(=O)CCc2c(C)noc2C)CC1 | 30.5% [at 5.79 µM] |  |  |
| CC1(C)[C@H](Cc2cc(CC3CCCCC3)on2)C[C@@H]1NC(=O)C1CCC1 |  | 11.2 µM (active) |  |

| SMILES | activity, negative = inhibition | Potency | outcome |
| --- | --- | --- | --- |
| COc1ccc(S(=O)(=O)N2CCN(c3ccc(F)cc3)CC2)cc1-c1noc(C)n1 | -4.06% |  |  |
| Fc1ccc(-c2nc(Nc3cccc(Cl)c3)nc3c2COc2ccccc2-3)cc1 |  | 11.2 µM (active) |  |
| O=C(CCc1cccnc1)N1CCc2c(n(CCOc3ccccc3)n(-c3ccccc3)c2=O)C1 | 9.6% |  |  |
| Cc1ccc(-c2nnc(Nc3ccc(OCC(N)=O)cc3)c3ccccc23)cc1S(=O)(=O)NCC1CCCO1 (stereo not drawn) |  | 1.12 µM (active) |  |
| O=C(c1ccc(Cl)cc1)N1CCn2c(nn(-c3ccncc3)c2=O)C1 | 15% |  |  |
| C=CCNC(=O)C1N(C(C)C)C(=O)C12CCCCC2 (stereo not drawn) | -0.782% |  |  |
| O=C(O)c1ccnc(-c2ccnc(NCCN3CCCCC3CO)n2)c1 (stereo not drawn) | 23.5% |  |  |
| COc1ccc(/C=C/c2nc(C#N)c(NCc3ccc(F)cc3)o2)cc1OC |  |  | inactive; activator; fitted 1.9953 uM |
| CN1CCCN(C(=O)c2ccccc2OC(F)(F)F)c2ccccc21 | -8.3% |  |  |
| CC(C)N1C[C@H](O)C[C@H]1c1nnc2n1CCN(C(=O)CCCc1ccccc1)C2 |  |  | inactive |
| CC(C)(C)c1csc(NC(=O)C[C@H]2NC(=O)c3ccccc3NC2=O)n1 |  |  | inactive |
| CCNC(=O)N1CCCC1c1noc(CCC(=O)NCCc2nc3ccccc3[nH]2)n1 (stereo not drawn) |  |  | inactive; activator; fitted 3.9811 uM |
| O=C(Nc1ccccc1Cl)N1CCc2nc3cc[nH]n3c(=O)c2C1 | -0.962% [at 5.79 µM] |  |  |
| Cn1c(C(=O)Nc2cccc(C(F)(F)F)c2)cc2c(=O)n3ccccc3nc21 | -9.41% |  |  |
| COc1ccc(NC(=O)C2CCCN(S(=O)(=O)c3cccc4nonc34)C2)cc1Cl (stereo not drawn) | 7.47% |  |  |
| Cc1cccc(Nc2cc(C)nc(-n3nc(C)cc3C)n2)c1 |  | 5.62 µM (active) |  |
| O=C(CC1CCCN(c2cnn(CC3CC3)c(=O)c2)C1)NCc1cc(F)cc(F)c1 (stereo not drawn) |  |  | inactive |
| CN(Cc1cccnc1)c1nc2c(c(=O)[nH]1)CCN(Cc1cc(F)ccc1F)CC2 | 14.7% [at 5.79 µM] |  |  |
| COC(=O)c1cc(NC(=O)CCS(=O)(=O)c2cc(Br)cc3c2N(C(=O)C2CC2)CC3)cc(C(=O)OC)c1 | 9.63% |  |  |
| N#Cc1nc(/C=C/c2ccc(F)cc2)oc1NCc1ccc(F)cc1 | -2.83% |  |  |
| COc1cccc(-c2ccnc3nc(Cc4cc(F)cc(F)c4)nn23)c1 |  | 10 µM (active) |  |
| CC(=O)N1Cc2ccccc2CC2(CCN(Cc3ccc(O)cc3)CC2)C1 | -15.7% |  |  |
| COC(=O)C1=C(C)N=C2SC=C(CC(=O)NCc3ccccc3F)N2C1c1ccccc1Cl (stereo not drawn) |  | 11.2 µM (active) |  |
| Cc1ccc(-n2c(=O)c3cccnc3n2CC(=O)NCc2ccc(F)cc2)cc1C | -19.7% |  |  |
